The record followed here is PubChem BioAssay (NCATS).

Records with an inconclusive call do not appear. Calls of active or inactive are those of the source. Unless noted, calls come from the whole dose curve; as a rule, active = well fitted cell-killing curve with a large enough effect; inconclusive = small, poorly fitted or top-dose-only effect; inactive = flat fitted curve, though single readings scatter.

The nature of assay [1]: Cell Viability - LYMP2-020 (AID 986).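 Note: series mostly up to about 92 µM; cells exposed to compound for 24 h at 37 °C; plate controls were DMSO only for no effect and tetraoctylammonium bromide at 92 µM for full effect; nearly all actives have a fitted effect of over 55% in size.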 The gist of the method:
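Seed 2500 cells per well and incubate 5 hr at 37 C. Add compounds at a concentration series and incubate 24 hr at 37 C. Add CellTiter-Glo, wait 30 min at RT, read luminescence, and fit a Hill curve for AC50.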

Assay [2] can be described thus: Cell Viability - LYMP2-024 (AID 988).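 Note: plate controls were DMSO only for no effect and 92 µM tetraoctylammonium bromide for full effect; nearly all actives have a fitted effect of over 60% in size.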 The gist of the method:
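qHTS cytotoxicity, human lymphoblastoid line, complete medium; 24 h cpd treatment, 37 C; CellTiter-Glo ATP luminescence readout; tetraoctylammonium bromide positive control; AC50 via Hill fit.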

Assay [3] in a line: Cell Viability - LYMP2-026 (AID 989).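 Note: cells exposed to compound for 24 h at 37 °C; % is set by controls: 0 for no effect and ±100 for the full control effect; nearly all actives have a fitted effect of over 50% in size.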 An outline of the steps:
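Cells are seeded at 2500 per well and held 5 hr at 37 C. Compounds are added in concentration series for 24 hr, then CellTiter-Glo reagent is applied and luminescence read.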

A short description of assay [4]: Cell Viability - LYMP1-002 - Assay at 40 hr (AID 994).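 Note: 0% = DMSO only and full inhibition = 92 µM tetraoctylammonium bromide; nearly all actives have a fitted effect of over 60% in size.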 An outline of the steps:
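Cells are plated at 2500 per well and rested 5 hr at 37 C. Compounds are added and incubated 40 hr at 37 C. CellTiter-Glo reagent is added for 30 min at room temperature before luminescence is read.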

Assay [5] in a line: qHTS Assay for Identification of Small Molecule Inducers of Hypoxia Response (AID 2120; active = well fitted curve in the direction sought with a large enough effect in the signal ratio, with a control signal flat, not every such curve was filed as active; the % refers to the signal ratio; note: 0% is about no effect). An outline of the steps: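 Cell-based qHTS for reporter induction: hypoxia response element controlled beta-lactamase in ME-180 cells. Compounds incubated 17 h at 37 degrees C; activity from blue/green (460/530 nm) ratio, inducers ranked by AC50.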
Background: In qHTS, concentration-response curves come from the screen itself.

In assay [6] the target is Estrogen receptor (Homo sapiens) (UniProt P03372). Kind of assay: qHTS assay for small molecule antagonists of estrogen receptor alpha signaling (AID 588513; active = well fitted curve in the direction sought with a large enough effect in the signal ratio, with a control signal flat, not every such curve was filed as active; the % refers to the signal ratio; note: % is set by controls: 0 for no effect and ±100 for the full control effect). The gist of the method:
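Beta-lactamase reporter, antagonist mode, HEK 293 GripTite cells; 0.5nM E2 stimulus, 18 h, 37 C; CCF4 dye 2 h RT; fluorescence. IC50 and efficacy from Hill fits, normalized to E2 and DMSO.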

Assay [7] has the same target. Kind of assay: qHTS assay for small molecule agonists of estrogen receptor alpha signaling (AID 588514; calls by dose curve;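 note: 0% = vehicle only and 100% = reference agonist; nearly all actives have a fitted effect of over 70% in size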). The gist of the method:
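Efficacy is expressed against 20 nM 17-beta-estradiol (100%) and DMSO basal (0%); EC50 from Hill equation. Assay: beta-lactamase reporter in ER-alpha-UAS-bla HEK 293 cells, 18 h compound incubation, CCF4 detection.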

Assay [8] deals with Androgen receptor (Homo sapiens) (UniProt P10275). Kind of assay: qHTS assay for small molecule agonists of androgen receptor signaling (AID 588515; active = well fitted curve in the direction sought with a large enough effect in the signal ratio, with a control signal flat; the % refers to the signal ratio; note: % is set by controls: 0 for no effect and ±100 for the full control effect). As to conditions: AR-UAS-bla HEK293, beta-lactamase ratio, agonist 16 h; stronger effect = higher value. The gist of the method:
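Stimulation of an AR-responsive β-lactamase reporter in GripTite HEK293 cells was measured after 16 h compound exposure at 37 °C, via CCF4 fluorescence after 2 h RT. EC50 from Hill fits, normalized to R1881 at 30 nM.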

The target is the same in assay [9]. The assay is described as follows: qHTS assay for small molecule antagonists of androgen receptor signaling (AID 588516; active = well fitted curve in the direction sought with a large enough effect in the signal ratio, with a control signal flat, not every such curve was filed as active; the % refers to the signal ratio; note: % is set by controls: 0 for no effect and ±100 for the full control effect). An outline of the steps:
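HEK293 AR-UAS-bla cells, 10% dialyzed FBS medium; cpd titration + R1881 10 nM final, 16 h 37 C; CCF4 2 h RT; FRET ratio; IC50/efficacy via Hill fit.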

Assay [10] can be described thus: qHTS assay for small molecule antagonists of peroxisome proliferator-activated receptor delta signaling (AID 588535; active = well fitted inhibition curve with a large enough effect in the signal ratio, with a control signal flat, not every such curve was filed as active; the % refers to the signal ratio;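 for max response: cells co-treated with a PPAR-delta agonist as stimulator during compound exposure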). Particulars: HEK293T PPARd-UAS-bla, beta-lactamase FRET ratio, 18 h; 460 nm channel. An outline of the steps: (§1)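 Inhibition of PPAR-delta response element-driven beta-lactamase expression is measured in HEK293T cells exposed to a compound titration series for 18 hrs at 37 C. Half-maximal inhibition comes from Hill equation fitting.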

Assay [11] deals with Peroxisome proliferator-activated receptor delta (Homo sapiens) (UniProt Q03181). The assay is described as above. An outline of the steps: as §1
Chain of Peroxisome proliferator-activated receptor delta (Homo sapiens) (Q03181 whole entry, looked up): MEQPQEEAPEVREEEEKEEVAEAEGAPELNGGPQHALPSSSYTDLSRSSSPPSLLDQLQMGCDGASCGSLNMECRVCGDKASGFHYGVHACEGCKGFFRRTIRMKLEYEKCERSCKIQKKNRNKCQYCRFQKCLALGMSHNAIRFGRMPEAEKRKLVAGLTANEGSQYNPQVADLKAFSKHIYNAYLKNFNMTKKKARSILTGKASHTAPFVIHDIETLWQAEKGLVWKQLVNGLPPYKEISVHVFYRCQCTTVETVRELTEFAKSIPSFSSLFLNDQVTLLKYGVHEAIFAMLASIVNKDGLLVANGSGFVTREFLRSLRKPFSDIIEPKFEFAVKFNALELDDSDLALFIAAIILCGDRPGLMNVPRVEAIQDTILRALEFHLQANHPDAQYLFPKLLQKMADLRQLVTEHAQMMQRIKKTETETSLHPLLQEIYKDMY
For assay [12], the target named is Peroxisome proliferator-activated receptor gamma (Homo sapiens) (UniProt P37231). Kind of assay: qHTS assay for small molecule agonists of peroxisome proliferator-activated receptor gamma signaling (AID 588536; active = well fitted curve in the direction sought with a large enough effect in the signal ratio, with a control signal flat, not every such curve was filed as active; the % refers to the signal ratio;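 note: 0% = DMSO basal wells and 100% = rosiglitazone at 2 µM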). An outline of the steps: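 Beta-lactamase reporter read-out: CCF4 fluorescence (ex 405, em 460/530 nm) after 2 h at RT. HEK293 GeneBLAzer cells were treated for 16 h at 37 C. Hill fits gave EC50 and efficacy versus 2 uM rosiglitazone (100%) and DMSO (0%).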
Chain of Peroxisome proliferator-activated receptor gamma (Homo sapiens) (P37231 whole entry, looked up): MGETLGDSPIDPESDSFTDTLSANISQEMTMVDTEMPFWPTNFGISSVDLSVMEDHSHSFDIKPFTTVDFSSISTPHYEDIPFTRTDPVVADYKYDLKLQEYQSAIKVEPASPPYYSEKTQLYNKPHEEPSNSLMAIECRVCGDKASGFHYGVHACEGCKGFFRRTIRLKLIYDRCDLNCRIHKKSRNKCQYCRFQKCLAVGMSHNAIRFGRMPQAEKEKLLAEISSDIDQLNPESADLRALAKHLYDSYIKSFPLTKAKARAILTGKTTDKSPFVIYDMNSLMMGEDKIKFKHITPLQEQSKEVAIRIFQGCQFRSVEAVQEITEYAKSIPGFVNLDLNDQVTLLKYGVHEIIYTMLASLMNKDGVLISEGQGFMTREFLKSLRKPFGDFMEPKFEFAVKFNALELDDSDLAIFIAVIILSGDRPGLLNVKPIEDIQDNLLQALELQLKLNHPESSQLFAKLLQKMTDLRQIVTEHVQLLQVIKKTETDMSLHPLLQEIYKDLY

Assay [13] has the same target. Kind of assay: qHTS assay for small molecule antagonists of peroxisome proliferator-activated receptor gamma signaling (AID 588537; active = well fitted inhibition curve with a large enough effect in the signal ratio, with a control signal flat, not every such curve was filed as active; the % refers to the signal ratio;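 note: reporter cells co-stimulated with 50 nM rosiglitazone agonist during compound treatment; % of control where 0% means no effect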). An outline of the steps: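 Compounds are tested as concentration series for inhibition of rosiglitazone-driven (50 nM) reporter expression in GeneBLAzer PPAR-gamma-UAS-bla HEK293 cells. After 16 h at 37 C, CCF4 substrate is added for 2 h at room temperature and blue/green fluorescence is measured.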

The target of assay [14] is Vitamin D3 receptor (Homo sapiens) (UniProt P11473). The assay is described as follows: qHTS assay for small molecule antagonists of vitamin D receptor signaling (AID 588541; calls by dose curve;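 note: receptor activated by calcitriol during compound treatment; series mostly up to about 77 µM; % is set by controls: 0 for no effect and ±100 for the full control effect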). The gist of the method:
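VDR-UAS-bla HEK293T cells (2000/well, 2% charcoal-stripped FBS) were treated with titrated compounds plus 1-alpha,25-dihydroxyvitamin D3 (50 nM or 3 nM final) for 16 h at 37 C. CCF4 beta-lactamase fluorescence was read; Hill fits gave IC50.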

For assay [15] the target is unchanged. Kind of assay: qHTS assay for small molecule agonists of vitamin D receptor signaling (AID 588543; calls by dose curve;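 note: 0% = DMSO basal and 100% = reference agonist control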). An outline of the steps:
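β-lactamase reporter, VDR-UAS-bla HEK293T, agonist mode. Cells plated 5 h at 37 °C, compound titration 16 h at 37 °C, CCF4 dye 2 h RT, ratio 460/530 nm. Hill fit → EC50, efficacy vs 50 nM 1α,25-(OH)2D3.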

Assay [16] can be described thus: Cell Viability - LYMP2-022 (AID 987).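 Note: 0% = DMSO alone and full effect = tetraoctylammonium bromide at 92 µM; nearly all actives have a fitted effect of over 55% in size.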 The gist of the method: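 Cells were seeded at 2500 per well, rested 5 hr at 37 C, and treated with titrated compounds for 24 hr at 37 C. Cellular ATP was then quantified by luciferase luminescence, and AC50 values were derived from Hill-modelled concentration-response curves.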
Assay [17] is described as follows: Cell Viability - LYMP1-002 - Assay at 24 hr (AID 993). Note: % is set by controls: 0 for no effect and ±100 for the full control effect. An outline of the steps:
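Acute toxicity is measured as concentration-dependent loss of cellular ATP in a human lymphoblastoid line (Coriell LYMP1-002) after 24 h treatment in complete medium. ATP is quantified by luciferase luminescence and AC50 derived by Hill modelling.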

Assay [18] addresses Glucocorticoid receptor (Homo sapiens) (UniProt P04150). Kind of assay: qHTS assay for small molecule agonists of glucocorticoid receptor signaling (AID 588532; active = well fitted curve in the direction sought with a large enough effect in the signal ratio, with a control signal flat; the % refers to the signal ratio;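 note: 100% = dexamethasone at 0.1 µM and 0% = DMSO only wells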). Particulars: HeLa MMTV-bla, beta-lactamase ratio, agonist, 18 h; stronger effect = higher value; percent of dexamethasone control, DMSO zero. An outline of the steps:
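Titration series, up to 92 uM, applied to GRE-bla HeLa cells for 18 h at 37 C. Detection by CCF4 FRET substrate after 2 h at RT.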

Assay [19] has the same target. The assay is described as follows: qHTS assay for small molecule antagonists of glucocorticoid receptor signaling (AID 588533; active = well fitted inhibition curve with a large enough effect in the signal ratio, with a control signal flat, not every such curve was filed as active; the % refers to the signal ratio). An outline of the steps: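 Antagonist-mode qHTS: compound titrations added to GRE-bla HeLa cells, then dexamethasone 2 nM final; 18 h, 37 C. CCF4 FRET fluorescence normalized to dexamethasone and DMSO; IC50 from Hill fit.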
Assay [20] concerns the target Bile acid receptor (Homo sapiens) (UniProt Q96RI1). Kind of assay: qHTS assay for small molecule antagonists of farnesoid X receptor signaling (AID 588526; calls by dose curve; note: % is set by controls: 0 for no effect and ±100 for the full control effect). The gist of the method:
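Concentration-response titrations were fitted to the Hill equation for half-maximal inhibition and maximal response, with data normalised to 50 uM chenodeoxycholic acid and DMSO control wells. Cells: FXR-UAS-bla HEK293T, dialyzed FBS.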

Chain of Vitamin D3 receptor (Homo sapiens) (P11473 whole entry, looked up): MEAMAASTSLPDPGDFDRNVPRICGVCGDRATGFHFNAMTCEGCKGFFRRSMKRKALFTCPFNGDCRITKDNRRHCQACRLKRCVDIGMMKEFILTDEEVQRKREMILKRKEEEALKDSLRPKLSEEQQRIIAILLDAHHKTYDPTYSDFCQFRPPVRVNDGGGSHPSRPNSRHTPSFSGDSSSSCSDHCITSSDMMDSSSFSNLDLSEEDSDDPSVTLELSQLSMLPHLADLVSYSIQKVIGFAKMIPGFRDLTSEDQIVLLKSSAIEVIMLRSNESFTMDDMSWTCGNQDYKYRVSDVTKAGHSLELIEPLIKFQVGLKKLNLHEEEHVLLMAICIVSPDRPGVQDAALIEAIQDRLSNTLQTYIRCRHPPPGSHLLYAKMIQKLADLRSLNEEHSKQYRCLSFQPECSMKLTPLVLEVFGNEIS
Chain of Glucocorticoid receptor (Homo sapiens) (P04150 whole entry, looked up): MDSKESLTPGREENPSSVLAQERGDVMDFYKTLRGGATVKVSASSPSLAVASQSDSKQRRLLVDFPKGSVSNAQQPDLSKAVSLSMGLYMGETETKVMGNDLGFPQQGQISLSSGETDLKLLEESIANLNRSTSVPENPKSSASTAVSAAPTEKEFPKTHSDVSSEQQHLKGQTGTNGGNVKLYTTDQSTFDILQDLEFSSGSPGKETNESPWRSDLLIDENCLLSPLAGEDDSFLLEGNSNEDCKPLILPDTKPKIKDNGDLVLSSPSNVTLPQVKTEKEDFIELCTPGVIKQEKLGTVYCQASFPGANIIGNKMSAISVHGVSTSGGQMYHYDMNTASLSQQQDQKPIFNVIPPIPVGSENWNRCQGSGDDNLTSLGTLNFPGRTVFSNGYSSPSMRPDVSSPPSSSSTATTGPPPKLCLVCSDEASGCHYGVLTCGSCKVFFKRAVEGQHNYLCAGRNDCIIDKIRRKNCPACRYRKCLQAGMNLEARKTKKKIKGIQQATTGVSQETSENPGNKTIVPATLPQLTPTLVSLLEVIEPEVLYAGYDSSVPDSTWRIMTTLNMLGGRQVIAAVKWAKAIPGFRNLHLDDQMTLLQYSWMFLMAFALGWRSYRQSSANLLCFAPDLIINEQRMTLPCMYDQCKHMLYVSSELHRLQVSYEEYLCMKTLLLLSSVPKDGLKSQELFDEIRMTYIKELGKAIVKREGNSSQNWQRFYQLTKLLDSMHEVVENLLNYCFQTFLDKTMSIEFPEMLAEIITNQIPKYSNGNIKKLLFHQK
Chain of Androgen receptor (Homo sapiens) (P10275 whole entry, looked up): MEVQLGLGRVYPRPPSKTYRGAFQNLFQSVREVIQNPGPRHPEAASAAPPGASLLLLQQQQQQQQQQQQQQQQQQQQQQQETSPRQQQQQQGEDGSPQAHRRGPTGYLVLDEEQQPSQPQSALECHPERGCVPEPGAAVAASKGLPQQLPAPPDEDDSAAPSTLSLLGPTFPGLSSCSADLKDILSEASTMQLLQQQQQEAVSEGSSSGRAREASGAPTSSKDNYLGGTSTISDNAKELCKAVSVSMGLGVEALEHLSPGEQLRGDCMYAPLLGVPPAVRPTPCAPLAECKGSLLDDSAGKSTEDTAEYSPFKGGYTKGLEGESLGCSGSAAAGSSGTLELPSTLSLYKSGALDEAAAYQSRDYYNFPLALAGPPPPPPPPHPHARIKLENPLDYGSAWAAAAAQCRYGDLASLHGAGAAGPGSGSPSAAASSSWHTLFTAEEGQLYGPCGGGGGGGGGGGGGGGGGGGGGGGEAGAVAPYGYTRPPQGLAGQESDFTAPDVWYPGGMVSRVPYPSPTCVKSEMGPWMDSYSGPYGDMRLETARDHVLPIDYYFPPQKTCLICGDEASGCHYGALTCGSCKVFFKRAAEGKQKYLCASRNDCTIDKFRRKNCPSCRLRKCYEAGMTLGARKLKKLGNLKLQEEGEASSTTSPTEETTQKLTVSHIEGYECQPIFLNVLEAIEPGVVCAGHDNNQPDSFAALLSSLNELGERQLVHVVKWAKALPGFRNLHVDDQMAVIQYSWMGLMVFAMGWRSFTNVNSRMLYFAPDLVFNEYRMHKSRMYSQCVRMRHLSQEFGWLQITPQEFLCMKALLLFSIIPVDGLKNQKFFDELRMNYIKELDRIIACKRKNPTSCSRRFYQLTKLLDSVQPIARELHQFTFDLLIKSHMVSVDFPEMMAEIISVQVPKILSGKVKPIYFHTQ
Chain of Bile acid receptor (Homo sapiens) (Q96RI1 whole entry, looked up): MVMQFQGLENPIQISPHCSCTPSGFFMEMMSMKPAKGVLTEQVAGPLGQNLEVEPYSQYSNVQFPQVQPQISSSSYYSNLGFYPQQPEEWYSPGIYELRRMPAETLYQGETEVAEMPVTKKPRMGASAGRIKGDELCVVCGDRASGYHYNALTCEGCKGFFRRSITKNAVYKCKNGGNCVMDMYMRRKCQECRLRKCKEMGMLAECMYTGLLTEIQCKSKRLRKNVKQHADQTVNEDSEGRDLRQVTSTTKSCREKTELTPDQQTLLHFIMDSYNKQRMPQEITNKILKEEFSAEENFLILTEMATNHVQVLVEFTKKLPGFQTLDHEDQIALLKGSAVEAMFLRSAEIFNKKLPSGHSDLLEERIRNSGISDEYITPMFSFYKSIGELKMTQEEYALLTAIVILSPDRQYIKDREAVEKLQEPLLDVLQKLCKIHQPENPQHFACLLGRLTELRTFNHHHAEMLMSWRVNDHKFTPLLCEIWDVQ
Chain of Estrogen receptor (Homo sapiens) (P03372 whole entry, looked up): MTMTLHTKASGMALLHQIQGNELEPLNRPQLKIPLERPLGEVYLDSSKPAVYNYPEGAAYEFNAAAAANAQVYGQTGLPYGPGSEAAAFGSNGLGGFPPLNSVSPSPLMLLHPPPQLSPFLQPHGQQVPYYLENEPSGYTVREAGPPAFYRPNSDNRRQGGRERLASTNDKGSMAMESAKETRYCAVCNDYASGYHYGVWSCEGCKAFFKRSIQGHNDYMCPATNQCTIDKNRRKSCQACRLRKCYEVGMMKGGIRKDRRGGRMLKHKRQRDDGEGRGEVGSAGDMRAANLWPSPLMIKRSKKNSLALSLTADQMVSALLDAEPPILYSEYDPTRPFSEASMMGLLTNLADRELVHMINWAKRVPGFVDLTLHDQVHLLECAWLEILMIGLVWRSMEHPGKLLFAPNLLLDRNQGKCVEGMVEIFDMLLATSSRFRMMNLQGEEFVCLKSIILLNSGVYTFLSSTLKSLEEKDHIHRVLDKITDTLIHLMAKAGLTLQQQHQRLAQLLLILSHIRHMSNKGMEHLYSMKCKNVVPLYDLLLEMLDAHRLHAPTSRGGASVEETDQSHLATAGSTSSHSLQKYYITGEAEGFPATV

Regarding `Cc1cccc(C(=O)O)c1`, the Potency entry in assay [1], in [2], in assay [4], in assay [7] and in assay [11] was “inactive” throughout. Further, the result in [3], in assay [5], in assay [6], in assay [9], in assay [12] and in [13] was inactive. Also, the compound was called inactive in [14] and in assay [15]. The activation in [8] was -5.05% (inactive). In addition, the max response in assay [10] is -5.23%.
With `CC(C)(O)CCC(C)(C)O`, the Potency entry in [1], in assay [16], in [17], in assay [4] and in [7] was “inactive” each time. The result in [3], in [5], in assay [6], in assay [19], in assay [12] and in [13] was inactive. The compound was classed as inactive in assay [14]. In addition, the activation in assay [8] is -1.56% (inactive); in assay [18], -3.83% (inactive).
Take `CCOc1cc(OCC)c(C(C)=O)cc1OCC`: the Potency entry in [1], in assay [16], in [2], in assay [17], in assay [4] and in [7] was “inactive” throughout. In addition, the compound was called inactive in [3], in [5], in assay [6], in [9], in assay [20] and in assay [19]. Also, the compound was called inactive in [13], in assay [14] and in assay [15]. Moreover, the activation in assay [8] was -14.7% (inactive); in assay [18], -0.956% (inactive).
`C1CCC2OC2C1` (stereo unspecified): the Potency result in assay [1], in assay [16], in assay [17], in assay [4], in [7] and in assay [11] was “inactive” in each case. Also, the call in assay [3], in assay [5], in [6], in assay [14] and in assay [15] was inactive. For the same compound, the activation in assay [8] was -3.32% (inactive); in assay [18] it was -6.07% (inactive). Moreover, the max response in assay [10] turned out to be 38.4%.
Regarding `CCc1ccccc1O`, the Potency entry in [1], in assay [16], in [2], in assay [17], in assay [4] and in [7] was “inactive” in each case. Besides, the Potency result in assay [11] was “inactive”. For the same compound, the compound was called inactive in assay [3], in assay [5], in assay [6], in assay [20], in assay [19] and in assay [13]. Also, the compound was classed as inactive in assay [14] and in [15]. For the same compound, in [18], the activation is 4.35% (inactive). The max response in [10] was -32.1%.
On to `O=C(Cl)c1cccc([N+](=O)[O-])c1`, for which the Potency result in assay [1], in assay [16], in [2], in [17], in [4] and in [7] was “inactive” throughout. In assay [11], the Potency entry was “inactive”. Also, the compound was called inactive in [3], in [5], in assay [6], in assay [20], in assay [19] and in [12]. In addition, the compound was called inactive in assay [14] and in assay [15]. Further, the activation in assay [18] was 3.39% (inactive). In [10], the max response is 33.5%.
Take `CC(=O)Nc1cccc(N)c1`: the Potency result in assay [1], in assay [16], in assay [2], in assay [4], in assay [7] and in assay [11] was “inactive” throughout. For the same compound, the result in [3], in [5], in assay [6], in assay [20], in assay [19] and in [12] was inactive. Moreover, the compound was classed as inactive in assay [13], in assay [14] and in assay [15]. Further, the activation in assay [18] is -4.95% (inactive). In addition, the max response in [10] was 38.5%.
Take `COc1cccc2sc(N)nc12`: the Potency result in [1], in [16], in assay [2], in assay [17], in assay [4] and in assay [7] was “inactive” in each case. In assay [11], the Potency result is “inactive”. Moreover, the compound was called inactive in [5], in assay [6], in assay [9], in assay [20], in assay [12] and in assay [14]. Also, the call in [15] was inactive. Besides, the max response in assay [10] is -34.4%.
Regarding `Nc1cccc2c(=O)[nH][nH]c(=O)c12`, the Potency result in assay [1], in [16], in [2], in assay [17], in assay [4] and in [7] was “inactive” in each case. In assay [11], the Potency entry was “inactive”. Besides, the compound was called inactive in assay [5], in assay [6], in assay [20], in assay [19], in assay [12] and in assay [13]. Besides, the activation in assay [18] is 0.411% (inactive). In addition, the max response in assay [10] is -7.57%.
